Out of some 200,000 compounds screened, about 18,000 (9%) were called active. No stated cut-off is given here; in the data, active means inhibition above about 50%; inactive means the rest. The entries come from a sample that favours actives as a whole.
Assay: Leishmania major promastigote growth inhibition, primary screen (AID 1063);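 further: promastigotes grown with compound for 44 hours at 28 °C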
Settings: Leishmania major promastigotes, resazurin fluorescence viability; at 10 µM; hits give high values

SMILES | inhibition
Cc1cccc(CN2CCN(Cc3cnn(-c4ccccc4F)c3)CC2CCO)n1 (configuration not stated) | 3.31% (inactive)
CC(C)c1nc(CNC(=O)CC2C(=O)NCCN2Cc2ccoc2)cs1 (configuration not stated) | -2.52% (inactive)
O=C(C(c1ccccc1)c1ccccc1)N1CCN(CC(O)COc2ccccc2)CC1 (configuration not stated) | 9.16% (inactive)
COc1ccc(C(=O)NNC(=O)c2cc(C)[nH]n2)cc1 | -2.25% (inactive)
O=C(CSc1ccc([N+](=O)[O-])cn1)Nc1ccc(N2CCOCC2)c(Cl)c1 | 8.08% (inactive)
CCN(C(=O)COC(=O)c1ccc(COc2ccc3c(C)cc(=O)oc3c2)cc1)C1CCS(=O)(=O)C1 (configuration not stated) | -10.4% (inactive)
CCCCn1nc(C(=O)Nc2ccc(S(=O)(=O)Nc3ncccn3)cc2)c2ccccc2c1=O | -10.7% (inactive)
Cn1ccc(=NC=C(C#N)C#N)c2ccccc21 | 7.93% (inactive)
O=C(CCc1ccccc1)NCCc1cccs1 | -9.15% (inactive)
CN(C)c1ccc(C=C2C(=O)OC3(CCCC3)OC2=O)cc1 | -3.55% (inactive)
CCOc1ccc(NS(=O)(=O)c2cc(C)c(C)cc2C)cc1 | 5.1% (inactive)
CC(=O)n1cc([C@H]2C=C(C(=O)N3CCOCC3)O[C@@H](OCc3ccc(CO)cc3)C2)c2ccccc21 | 0.43% (inactive)
C=C1C2C[C@H](O)C(C)(C)[C@@]2(O)[C@H](O)C[C@]23C[C@@](C)(O)[C@H](CC[C@H]12)[C@H]3O (some centres not stated) | -5.47% (inactive)
COCc1c(N)c(C)nc(Cl)c1C#N | 3.91% (inactive)
CC(=O)c1cc(-c2ccccc2)n(CC(=O)NC2CCCCC2)c1C | -2.4% (inactive)
COc1ccc(C2CC(c3cccs3)=NN2c2ccccc2)cc1 (configuration not stated) | -1.67% (inactive)
NS(=O)(=O)c1ccc(CCNC(=O)c2ccc(Cl)cc2[N+](=O)[O-])cc1 | 6.41% (inactive)
Cc1c(CCOC(=O)CC23CC4CC(CC(C)(C4)C2)C3)sc[n+]1Cc1ccc([N+](=O)[O-])cc1 | 87.9% (active)
O=C(C[n+]1ccccc1)N/N=C/c1ccc(O)cc1 | -6.86% (inactive)
Cc1ccn2cc(C(=O)NC3CCN(Cc4ccccc4)CC3)nc2c1 | 4.6% (inactive)
CC1Cc2ccccc2N1S(=O)(=O)c1c(N)n(C)c(=O)n(C)c1=O (configuration not stated) | 99.8% (active)
CN(C)c1nnnn1-c1ccc(Cl)cc1 | 2.19% (inactive)
COc1ccc(CC(NC(C)=O)C(=O)NC2CCN(C(=O)C3CC3)CC2)cc1OC (configuration not stated) | -1.59% (inactive)
O=[N+]([O-])c1cccc(/C([O-])=C(/C(=S)Nc2ccccc2F)[n+]2ccccc2)c1 | -0.54% (inactive)
COc1cc(/C=C/C2=CC(C)(C)NC(=S)N2)cc(OC)c1OC | 0.1% (inactive)

SMILES | inhibition
Oc1ccc(-c2nncn2-c2ccccc2)cc1 | -8.74% (inactive)
CC(C(=O)O)n1cnc2sc3c(c2c1=O)CCCC3 (configuration not stated) | -4.65% (inactive)
CS(=O)(=O)N(CC(=O)N1CCN(Cc2ccc3c(c2)OCO3)CC1)c1ccc2c(c1)OCO2 | -5.11% (inactive)
COc1ccc(CC(=O)NCc2nnc(SCC(=O)Nc3ncc(C)s3)n2C)cc1 | -4.95% (inactive)
Cc1sc(NC(=S)NC(=O)c2cccs2)nc1-c1ccc(CC(C)C)cc1 | -14.6% (inactive)
Clc1ccc(-n2nnnc2-c2cnc(-c3ccccn3)nc2-c2cccs2)cc1 | 61.2% (active)
COc1ccccc1CNC(=O)CNC(=O)c1cn(-c2ccccc2OC)c(=O)c2ccccc12 | -2.45% (inactive)
O=C(NCCCN1CCOCC1)c1cc(-c2ccc(Cl)cc2)on1 | 59.5% (active)
O=C(Nc1ccc2c(c1)OCCO2)C(c1ccc(F)cc1)N1CCCCC1 (configuration not stated) | 58.5% (active)
Cc1c(/C=N\NC(=O)c2cc3ccccc3o2)c2ccccc2n1C | 9.72% (inactive)
O=S(=O)(NCc1ccccc1)c1ccc(S(=O)(=O)N2CCCC2)cc1 | -7.35% (inactive)
COc1ccccc1-c1noc(CSc2nc(C)cc(=O)[nH]2)n1 | -6.37% (inactive)
Cc1ccc2nc(COc3ccc(N(C)S(=O)(=O)c4ccccc4)cc3)cc(=O)n2c1 | -0.08% (inactive)
CC(C)(C)c1ccc(/C=C2\SC(=O)N=C2N)cc1 | 33.6% (inactive)
COc1cc2c(cc1OC)C(Nc1ccc(S(N)(=O)=O)cc1)=NC(C)(C)C2 | -2.7% (inactive)
COc1c(C)cc(C(=O)C2CCCN(S(=O)(=O)c3c(C)noc3C)C2)cc1C (configuration not stated) | 6.97% (inactive)
CN(C)/C=C(/C(=O)c1ccccc1Cl)S(C)(=O)=O | 3.15% (inactive)
CN(C)CC(O)COc1ccc(C(C)(C)c2ccc(OCC(O)CN(C)C)cc2)cc1 (configuration not stated) | 100% (active)
Cc1ccc(COc2ccc(/C=N/NC(=O)CN3CCCCC3)cc2)cc1 | 5.55% (inactive)
CCCCC(=O)Nc1ccc2c(c1)OCCO2 | 1.71% (inactive)
O=C(COc1ccc([N+](=O)[O-])cc1)Nc1ccc(N2CCCC2)cc1 | 86.2% (active)
COc1ccc(OCC(=O)NNC(=O)c2cccc(C)c2)cc1 | -6.27% (inactive)
COCCN(C(=O)CCC(=O)Nc1nccs1)C(C(=O)NC(C)(C)C)c1ccc(Cl)cc1 (configuration not stated) | -1.47% (inactive)
NC(=O)c1ccc(N2CCOCC2)nc1 | 2.59% (inactive)
CC(NC(=O)Nc1ccc2c(c1)OCO2)c1ccncc1 (configuration not stated) | -3.06% (inactive)

SMILES | inhibition
COC(=O)Cc1c(O)ccn(Cc2cccc(C(F)(F)F)c2)c1=O | -15.9% (inactive)
OCCCC1CCCCN1Cc1nc(Cc2ccccc2Cl)no1 (configuration not stated) | -4.56% (inactive)
C[n+]1ccccc1C1CCCC/C1=N\Nc1ccc([N+](=O)[O-])cc1[N+](=O)[O-] (configuration not stated) | -1.09% (inactive)
COc1ccccc1C(=O)C(O)c1ccccc1OC (configuration not stated) | 1.96% (inactive)
Cc1ccnc(NC(=O)c2ccco2)n1 | -6.16% (inactive)
Cc1c(Cl)cccc1NC(=S)NCc1ccc2c(c1)OCO2 | 81.5% (active)
c1ccc2[nH]c(-c3nc4ccccc4[nH]3)nc2c1 | 33.9% (inactive)
CNC(=S)N/N=C/c1ccc(N2CCOCC2)s1 | 90.2% (active)
O=C(/C=C/c1ccccc1)N/C(=C/c1ccccc1)C(=O)Nc1ccccc1O | 5.36% (inactive)
OCC1(CCc2ccccc2)CCN(Cc2ccc3nsnc3c2)CC1 | 88.2% (active)
O=C(NCCc1c[nH]c2ccccc12)c1cc2ccccc2oc1=O | 1.33% (inactive)
CCCCOc1ccc(C(C)(O)CCN2CCOCC2)cc1 (configuration not stated) | 67.4% (active)
S=C(NCc1ccc2c(c1)OCO2)NCc1ccco1 | 8.29% (inactive)
Cc1cccc(CSc2nc3c(c(=O)n2C)SCC3)c1 | 7.35% (inactive)
O=C(COC(=O)CNS(=O)(=O)c1ccccc1)NC12CC3CC(CC(C3)C1)C2 | 1.38% (inactive)
Cc1ccsc1C(=O)OCC(=O)c1cc(C)n(CC2CCCO2)c1C (configuration not stated) | -1.1% (inactive)
S=C(c1ccc(-c2ccccc2)o1)N1CCCCC1 | 12.2% (inactive)
COc1cccc(NCCC(=O)c2cccc([N+](=O)[O-])c2)c1 | 85% (active)
CC12CN(NC(=O)c3ccc(Cl)cc3)C3(C#N)CC1CCC23C (configuration not stated) | 7.74% (inactive)
CCCNC(=O)c1ccc(Cl)c(Cl)c1 | -4.03% (inactive)
O=C(Nc1cccc(-c2nc3ncccc3o2)c1)c1ccco1 | 100% (active)
CCOc1cc(C2C(C(=O)OC(C)C)=C(C)NC3=C2C(=O)CCC3)cc([N+](=O)[O-])c1O (configuration not stated) | 8.32% (inactive)
COc1cccc2sc(Nc3nc(C)c(C(C)=O)s3)nc12 | 98.4% (active)
O=C(/C=C/c1c(F)cccc1Cl)Nc1nn[nH]n1 | -6.22% (inactive)
Cn1cnnc1SCC(=O)Nc1ccc(N2CCOCC2)cc1 | -5.65% (inactive)

SMILES | inhibition
CCOc1cc(CNn2c(C)nnc2SCC(=O)NC(C)(C)C)ccc1OCC(=O)NC(C)(C)C | 0.56% (inactive)
CCOC(=O)c1cc2c(=O)[nH]c(C(Cl)(Cl)Cl)nc2o1 | -8.22% (inactive)
O=C(O)CCCCOn1ccnc1 | -5.36% (inactive)
COc1cc(C(=O)Nc2cc(C(F)(F)F)ccc2-n2cncn2)cc(OC)c1OC | 15.4% (inactive)
Cc1nc2ccc(C(=O)N3CCN(c4ccccc4)CC3)cc2s1 | -9.02% (inactive)
CCCCN(CC)CCNC(=O)CCNC(=O)Cn1ccc2ccccc2c1=O | 0.35% (inactive)
CN1CCN(C(=O)CCc2ncc(C(F)(F)F)cc2Cl)CC1 | -6.47% (inactive)
O=C(Nc1ccc2c(c1)C(=O)OC2)Nc1cccc2ccccc12 | -3.46% (inactive)
Cc1ccc(-c2csc(NNC(=O)c3ccccc3)n2)cc1 | 16.8% (inactive)
Cc1cc2ccccc2n1CCC(=O)O | -7.95% (inactive)
CCC(c1nnnn1C1CCCC1)N1CCN(C(=O)c2ccco2)CC1 (configuration not stated) | -6.05% (inactive)
CCN(c1ccccc1)S(=O)(=O)c1ccc(NC(=O)C(C)(C)C)cc1 | 0.65% (inactive)
O=C(NCC1CCCO1)C1CCN(C2CCN(C(=O)C3CCCCC3)CC2)CC1 (configuration not stated) | -2.22% (inactive)
CN1CCN(CCC(=O)N/N=C/C=C2\N(C)c3ccccc3C2(C)C)CC1 | 4.61% (inactive)
Cc1cc(NC(=O)CSc2nc3cc(Cl)ccc3c(=O)n2Cc2ccco2)no1 | 4.4% (inactive)
CN1CCN(c2ccc(S(=O)(=O)Nc3ccccc3)cc2[N+](=O)[O-])CC1 | 63.2% (active)
CCOc1ccccc1-n1c(SCC(=O)NCc2ccco2)nnc1-c1ccncc1 | 67.1% (active)
Cc1nn(-c2ccccc2)c2sc(C(=O)N(Cc3ccco3)C(C)C(=O)NC(C)(C)C)cc12 (configuration not stated) | 85.5% (active)
O=C(c1cn2ccccc2n1)N1CCc2c([nH]c3ccccc23)C1c1ccccn1 (configuration not stated) | 13.8% (inactive)
CC(C)C(=O)Nc1c(O)c2ccccc2[nH]c1=O | -11.4% (inactive)
COc1ccc(CCNS(=O)(=O)c2ccc(F)cc2)cc1OC | -4.28% (inactive)
CSc1ccccc1C(=O)NCc1ccccc1 | -0.25% (inactive)

Source: PubChem BioAssay AID1063 (University of Pittsburgh Molecular Library Screening Center, 2008)
